GAA spleen mod = qHTS Assay for Inhibitors and Activators of Human alpha-Glucosidase From Spleen Homogenate | Lysosomal alpha-glucosidase (Homo sapiens), P10253 | human spleen homogenate, 4-MU-alpha-glucoside fluorescence | Potency, µM (highest dose often 79.9 µM), usual class: inhibitors | 0.006% of 240,000 active | AID 2112, 2009
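Human spleen homogenate (1 ug) incubated with compounds and 1 mM 4-methylumbelliferyl-alpha-D-glucopyranoside in pH 5.0 citrate/phosphate buffer, 37 C, 40 min. Stopped at pH 10; 4-MU fluorescence (Ex 365/Em 440 nm); AC50 by Hill fit.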
GAA glycogen mod = qHTS Assay for Inhibitors and Activators of Human alpha-Glucosidase Cleavage of Glycogen | Potency, µM (titrated, usually from 76.4 µM), usual class: inhibitors | 0.38% of 300,000 active | recombinant GAA, glycogen substrate, Amplex Red glucose oxidase fluorescence | Lysosomal alpha-glucosidase (Homo sapiens), P10253;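 further: the screen sought inhibitors and activators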
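Recombinant human alpha-glucosidase (4 nM final) hydrolysed bovine liver glycogen (30 ug) for 40 min at 37 C in pH 5.0 citrate/phosphate with 0.01% Tween-20. Released glucose detected by glucose oxidase/Amplex Red, Ex 573/Em 610 nm. Compounds up to 77 uM; AC50 from Hill fits.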
aGal spleen mod = qHTS Assay for Inhibitors and Activators of Human alpha-Galactosidase From Spleen Homogenate; Alpha-galactosidase A (Homo sapiens), P06280; human spleen homogenate, 4MU-alpha-Gal fluorescence, 40 min; Potency, µM (series often up to 80 µM), hits mostly inhibitors; 0.008% of 240,000 active
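Spleen homogenate 1 ug + cpd (titration) + 4-MU-alpha-D-galactopyranoside 1 mM; 37C 40 min; 50 mM citrate/phosphate pH 5.0, 0.01% Tween-20; stop pH 10; fluorescence 365/440; AC50 via Hill.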
GLA inh pH 4.5 = qHTS Assay for Inhibitors of Human alpha-Galactosidase at pH 4.5. Alpha-galactosidase A (Homo sapiens), P06280. activity change, negative = inhibition, % at 105 µM. purified enzyme, 4-MU-alpha-Gal fluorescence, pH 4.5. AID 1467, 2008. 230,000 tested, under 10 active
Target sequence (P06280 whole entry, looked up): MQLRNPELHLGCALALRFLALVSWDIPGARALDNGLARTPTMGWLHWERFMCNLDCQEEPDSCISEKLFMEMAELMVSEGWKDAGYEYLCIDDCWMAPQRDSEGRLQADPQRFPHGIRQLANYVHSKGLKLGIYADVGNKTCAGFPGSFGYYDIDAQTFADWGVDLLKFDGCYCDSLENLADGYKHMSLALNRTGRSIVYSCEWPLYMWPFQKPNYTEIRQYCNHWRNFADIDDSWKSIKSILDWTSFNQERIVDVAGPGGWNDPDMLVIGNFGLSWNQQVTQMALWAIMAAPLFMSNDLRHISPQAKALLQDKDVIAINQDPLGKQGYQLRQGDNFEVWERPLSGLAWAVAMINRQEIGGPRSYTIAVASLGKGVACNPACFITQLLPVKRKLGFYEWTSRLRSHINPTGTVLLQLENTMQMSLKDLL
GAA inhib = qHTS Assay for Inhibitors of Human alpha-Glucosidase as a Potential Chaperone Treatment of Pompe Disease. purified human GAA, 4-MU-alpha-glucoside fluorescence. Potency, µM (top dose mostly 76.9 µM), most hits filed as inhibitors. 0.005% of 200,000 active. AID 1466, 2008
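Read-out is 4-methylumbelliferone fluorescence (Ex 365/Em 440 nm) after NaOH/glycine stop at pH 10. Enzyme 4 nM, substrate 400 uM, pH 5.0 citrate buffer, 20 min room temperature; AC50 from Hill-equation concentration-response.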
Hits are given with their value; - = inactive; ? = inconclusive; . = no result shown; [ ] = remark or other dose. This is a sample that favours compounds with a hit; in the whole collection about 0.4% have one here. The call rests on the fitted dose curve; in most records, active means well fitted curve in the direction sought with a large enough effect; inconclusive means small, poorly fitted or top-dose-only effect, or another doubt; inactive means no such curve, though single readings can be large; an effect the other way counts as inactive or inconclusive.

SMILES | GAA spleen mod | GAA glycogen mod | aGal spleen mod | GLA inh pH 4.5 | GAA inhib
CCc1ccc2nc(NC(=O)c3ccc4c(=O)[nH]c(CN5CCOCC5)nc4c3)sc2c1 | - | - | - | - | -
Oc1ccccc1Nc1nc(-c2ccccc2O)nc2ccccc12 | . | - | . | . | .
Nc1ccc(NC(=O)NC2CCCCC2)cc1 | - | 17.8µM | - | - | -
Brc1ccc2nc(-c3ccncc3)c(NC3CCCC3)n2c1 | - | 9.9µM | - | ? | -
C[C@H](NC(=O)C1CCN(C(=O)[C@H](Cc2ccccc2)NC(=O)OC(C)(C)C)CC1)C(=O)O | . | - | . | . | .
O=C(C1=NNC2C(=O)N(c3ccccc3)C(=O)C12)c1nc(Cl)ccc1Cl (stereo not given) | - | - | - | - | -
CCOC(=O)C1CCN(S(=O)(=O)c2ccc3c(c2)CC(=O)N3)CC1 | . | 14µM | . | . | .
COc1ccc(NC(=O)NNC(=O)C(O)(c2ccccc2)c2ccccc2)cc1 | . | - | . | . | .
Cc1ccc(Nc2c(-c3c[nH]c4ccccc34)nc3ccccn23)cc1 | . | 4.47µM | . | . | .
CCOc1cc(CNc2ccccc2SC)ccc1O | - | 28µM | - | - | -
CC(C)(C)n1nnnc1C(c1ccncc1)N1CCN(c2ccc(O)cc2)CC1 (stereo not given) | - | 17.6µM | - | - | -
COc1ccc(OC)c(NC(=O)Nc2ccccc2C)c1 | - | - | - | - | ?
O=C(NNc1nc2cc3c(cc2s1)OCO3)c1ccc(F)cc1 | - | 28µM | - | - | -
O=C(CN1C(=O)COc2ccc(S(=O)(=O)N3CCCCCC3)cc21)N1CCN(c2ccccc2)CC1 | . | - | . | . | .
Cc1ccn2c(C(=O)NN=C3CCCCCCC3)c(C)nc2c1 | - | 40µM | - | - | -
COC(=O)c1[nH]c2ccccc2c1NC(=O)Oc1ccccc1 | - | - | - | - | -[15.4 µM]
NNc1ccc2nnc(C(F)(F)C(F)(F)C(F)(F)F)n2n1 | - | 31.6µM | - | - | -
Cc1ccc2nc(N3C(=O)C(O)=C(C(=O)c4ccc(C)o4)C3c3cccc(O)c3)sc2c1 (stereo not given) | - | - | - | - | -
CCCC(=O)Nc1ccc(NC(=O)CCc2ccccc2)cn1 | - | - | - | - | ?
N#Cc1ccc(N2CCN(S(=O)(=O)c3ccc4c(c3)CC(=O)N4)CC2)cc1 | . | 6.5µM | . | . | .
O=C(CCCN1C(=O)c2cccc3cccc(c23)C1=O)N1CCN(c2ccccn2)CC1 | - | - | - | - | -
COc1ccc(NC(=S)N2c3ccccc3CC2C)cc1OC (stereo not given) | - | - | - | - | -
CCOc1ccc(S(=O)(=O)/N=C(\N)c2ccccc2)cc1 | - | - | - | - | .
O=C1C=C(Nc2ccccc2O)c2ccccc2C1=O | ? | 12.5µM | - | - | -
O=C1NCCCC2c3c(cc(Br)c(O)c3Br)OC12N1CCOCC1 (stereo not given) | - | - | - | - | -
SMILES | GAA spleen mod | GAA glycogen mod | aGal spleen mod | GLA inh pH 4.5 | GAA inhib
O=C(c1ccc2ncsc2c1)N1CCN(c2ccccc2Cl)CC1 | - | - | - | ? | -
CCOc1cc(C2C(C#N)=C(N)Oc3n[nH]c(-c4ccccc4)c32)ccc1O (stereo not given) | - | ? | - | - | -
CC(NC(=O)Nc1ccccc1O)(C(F)(F)F)C(F)(F)F | - | 15.8µM | - | - | -
Oc1ccc(Cl)cc1N=Cc1sc2ccccc2c1Cl | - | 2.8µM | - | - | -
COc1cc(NC(=O)C2C3C=CC(C3)C2C(=O)O)ccc1NC(=O)c1ccccc1 (stereo not given) | . | - | . | . | .
Cc1ccc(CNC(=O)C23CN(Cc4ccccc4)CC2C(c2ccc([N+](=O)[O-])cc2)=NO3)cc1 (stereo not given) | - | - | - | - | -
CCOC(=O)c1[nH]nc(-c2cc(CC)c(O)cc2O)c1-c1cscn1 | - | 12.5µM | - | - | -
CCCOc1ccc(C2NC(=O)CCC2[N+](=O)[O-])cc1 (stereo not given) | . | - | . | . | .
Cc1ccc2oc(C(=O)Nc3ccc(S(=O)(=O)Nc4ncccn4)cc3)cc(=O)c2c1 | . | - | . | . | .
COC(=O)C(NC(=O)COc1ccccc1)(Nc1nc2c(s1)CCCC2)C(F)(F)F (stereo not given) | - | ? | - | - | -
O=C(O)CCCC(=O)N1N=C(c2ccccc2)CC1c1ccc2nccnc2c1 (stereo not given) | - | - | - | - | -
C=CC[n+]1c(-c2ccc(OC)cc2)csc1NNC(=O)Nc1ccccc1 | - | 20µM | - | - | -
CN(C)c1ncc2nc(-c3ccc(F)cc3)c(=O)n(C3CC3)c2n1 | - | . | - | . | .
Cc1cccc(Cn2c(=O)n(CCc3ccccc3)c(=O)c3c(C)c(C)sc32)c1 | . | - | . | . | .
O=C(NNc1nc2c(F)cc(F)cc2s1)C1=COCCO1 | - | 4.43µM | - | - | -
COc1ccc(C2C3=C(CC(C)(C)CC3=O)Nc3c2c(=O)n(C)c(=O)n3C)cc1OC (stereo not given) | . | - | - | - | -
COc1ccc(C(O)(C(=O)NNc2ccc(C)cc2)c2cccs2)cc1 (stereo not given) | - | 20µM | - | - | -
COc1cccc(NS(=O)(=O)c2ccc3[nH]cc(C(=O)N4CCCC4)c(=O)c3c2)c1 | . | 28.2µM | . | . | .
Cc1ccc(-c2nnc(Nc3ccc(O)cc3)c3ccccc23)cc1S(=O)(=O)NCC1CCCO1 (stereo not given) | . | 15.8µM | . | . | .
CCS(=O)(=O)Nc1c(C(=O)O)[nH]c2ccccc12 | - | 5.01µM | - | - | -
O=C(NNc1nc2cc3c(cc2s1)OCCO3)c1ccc(F)cc1 | - | - | - | - | -
O=C1CCc2cc(S(=O)(=O)NC(Cc3ccccc3)C(=O)NCC3CCCO3)ccc2N1 (stereo not given) | - | - | - | - | -
CCc1nnc(NC(=O)[C@@H](NC(=O)c2ccc(C(C)(C)C)cc2)C(C)C)s1 | - | - | - | - | -
COc1ccc(CCN2C(=O)C3C4C=CC(C3C2=O)C2C(=O)N(CCc3ccc(OC)c(OC)c3)C(=O)C42)cc1OC (stereo not given) | - | - | - | - | -
O=C(Nc1ccc(OCC(=O)N2CCN(S(=O)(=O)c3ccccc3)CC2)cc1)c1ccco1 | ? | - | - | - | 28µM
Oc1ccc(Nc2nnc(-c3ccc(O)cc3)c3ccccc23)cc1 | - | 15.8µM | - | - | -
Cc1ccc(NC(=O)c2[nH]cnc2C(=O)NN)cc1 | - | 20µM | - | - | ?
COc1ccc(NC(=S)N2CCCC(c3nc4ccc(C)cc4[nH]3)C2)c(OC)c1 (stereo not given) | - | 15.7µM | - | - | -
CC(=O)C(Sc1nc(N(C)C)nc(N(C)C)n1)C(=O)Nc1ccccc1 (stereo not given) | - | 20µM | - | - | -
Cc1cccc2sc(NNC(=O)C3=COCCO3)nc12 | - | ? | - | - | -

Bioassay records as filed in PubChem BioAssay.
